Laboratory results published in PubChem BioAssay.
Calls of active or inactive are those of the source.

Legend:
[1] = test system: Plasmodium falciparum Sir2 (PF13_0152, Sir2A); experiment: Plasmodium falciparum Sir2A binding compounds – biochemical, small-molecule microarray, 635 nm fluorescence, primary screen (AID 1098); details: fluorescence 635 nm, higher = more signal;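 also: score merges spot fluorescence intensity with its signal-to-noise ratio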
[2] = probe aDKK1 binding to arrayed compounds – biochemical, biotinylated probe, 635/667 nm fluorescence, primary screen (AID 1099); details: small-molecule microarray, higher = more signal;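 also: score merges 667nm spot fluorescence with signal to noise across triplicate slides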
[3] = probe aCHRDL2 binding to arrayed compounds – biochemical, biotinylated probe, 635/667 nm fluorescence, primary screen (AID 1100); details: small-molecule microarray, higher = more signal
[4] = change in splice reporter luminescence, either direction, cell-based, HEK293, spliceosome inhibition project, primary screen (AID 1101); details: HEK293 splicing luciferase reporter, 24 h, higher = more signal, called active from +8 up or from −8 down;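 also: HEK293 cells carrying a splicing-competent luciferase reporter gene; test concentration not given here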
[5] = biological target: Fibroblast growth factor 10 (Homo sapiens) (UniProt O15520); experiment: compounds binding fibroblast growth factor 10 – biochemical, small-molecule microarray, 635 nm fluorescence, primary screen (AID 1102); details: FGF10 binding, fluorescence 635 nm, higher = more signal
[6] = test system: glycogen synthase kinase-3 (GSK3A per assay name; protocol says GSK3B); experiment: compounds binding glycogen synthase kinase-3 – biochemical, small-molecule microarray, 635 nm fluorescence, GSK3A, primary screen (AID 1103); details: fluorescence 635 nm, higher = more signal; also: the record names both GSK3A and GSK3B
[7] = biological target: Epidermal growth factor receptor (Homo sapiens) (UniProt P00533); experiment: compounds binding epidermal growth factor receptor – biochemical, small-molecule microarray, 635 nm fluorescence, primary screen (AID 1104); details: EGFR binding, higher = more signal;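 also: score merges 667 nm emission intensity with spot signal to noise over triplicate slides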
[8] = biological target: Follistatin-related protein 3 (Homo sapiens) (UniProt O95633); experiment: compounds binding follistatin-related protein 3 – biochemical, small-molecule microarray, 635 nm fluorescence, primary screen (AID 1105); details: FSTL3 binding, higher = more signal;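 also: score merges emission near 667 nm and signal to noise per printed spot across three slides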
[9] = biological target: Dickkopf-related protein 1 (Homo sapiens) (UniProt O94907); experiment: small molecules binding DKK1 protein – biochemical, small-molecule microarray, 635 nm fluorescence scan, primary screen (AID 1106); details: higher = more signal;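 also: score merges emission near 667 nm with signal to noise over three replicate slides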
[10] = test system: Inhibin beta A chain (activin A); experiment: small molecules binding activin A – biochemical, small-molecule microarray, 635 nm fluorescence scan, primary screen (AID 1107); details: INHBA, higher = more signal;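 also: mouse activin A protein probed at 4.33 µg/mL on printed slides; score merges bound-protein fluorescence near 667 nm with spot signal-to-noise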
[11] = test system: Human papillomavirus type 1a protein E7 (residues 44-93); experiment: small molecules binding HPV E7 44-93 – biochemical, small-molecule microarray, residues 44-93, 635 nm fluorescence, primary screen (AID 1108); details: fluorescence 635 nm, higher = more signal;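 also: E7 fragment applied at 1 µg/mL in TBST for 1 h at 4 C; score combines spot fluorescence with its signal to noise ratio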
[12] = hepatitis C replication reporter changes, two-sided – Huh7 cells, luciferase reporter, HCV replication inhibitor project, primary screen (AID 1109); details: Huh7 HCV replicon luciferase reporter, 48 h; higher = more signal;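 also: huh7 hepatoma cells harbouring a luciferase neomycin HCV replicon reporter; luciferase luminescence as measure of HCV replicon replication; test concentration not given here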
[13] = biological target: Left-right determination factor 2 (Homo sapiens) (UniProt O00292); experiment: small molecules binding LEFTY2 protein – biochemical, small-molecule microarray, 635 nm fluorescence scan, primary screen (AID 1110); details: higher = more signal
[14] = biological target: Calmodulin-1 (Homo sapiens) (UniProt P0DP23); experiment: small molecules binding calmodulin-1 with EGTA – biochemical, small-molecule microarray, Cy5-labelled CALM1, profiling panel (AID 1111); details: Cy5-CALM1 binding fluorescence, higher = more signal;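 also: labelled calmodulin applied in Tris saline Tween buffer holding calcium plus EGTA and DTT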
[15] = biological target: Calmodulin-1 (Homo sapiens) (UniProt P0DP23); experiment: small molecules binding Ca-loaded calmodulin-1 – biochemical, small-molecule microarray, Cy5-labelled CALM1, plus calcium, artefact control for SMM control-protein annotation, profiling panel (AID 1112); details: Cy5-CALM1 binding fluorescence, higher = more signal;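 also: score merges spot fluorescence with signal to noise from triplicate slides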
[16] = probe aWnt5a binding to arrayed compounds – biochemical, biotinylated probe, 635/667 nm fluorescence, primary screen (AID 1113); details: small-molecule microarray, higher = more signal;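 also: score merges 667 nm fluorescence intensity with signal-to-noise per printed feature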
[17] = probe aShh binding to arrayed compounds – biochemical, biotinylated probe, 635/667 nm fluorescence, primary screen (AID 1114); details: small-molecule microarray, higher = more signal;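 also: probe is biotin-labelled aShh protein from a stem cell growth factor screen; measures binding of labelled protein to compounds printed on the slide; score merges feature fluorescence at 667 nm with signal-to-noise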
[18] = probe aNog binding to arrayed compounds – biochemical, biotinylated probe, 635/667 nm fluorescence, primary screen (AID 1115); details: small-molecule microarray, higher = more signal;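 also: probe is biotinylated aNog protein used at 0.15 µg/mL for 1 h at 4 C; z-score combines 667 nm fluorescence of each spot with its signal to noise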
[19] = biological target: Torsin-1A-interacting protein 1 (Homo sapiens) (UniProt Q5JTV8); experiment: compound microarray binding of lysate hLAP1 – cell lysate, small-molecule microarray, COS7 lysate, 635/667 nm fluorescence, primary screen (AID 1116); details: 635 nm fluorescence, higher = more signal
[20] = biological target: Alpha-bungarotoxin (Bungarus multicinctus) (UniProt P60615); experiment: compounds binding labelled alpha-BTX control protein – biochemical, small-molecule microarray, Alexa647 label, 635/667 nm fluorescence, artefact control for SMM control protein annotation, profiling panel (AID 1117); details: alpha-BTX-A647 binding fluorescence, higher = more signal
Sequence of Alpha-bungarotoxin (Bungarus multicinctus) (P60615 whole entry, looked up): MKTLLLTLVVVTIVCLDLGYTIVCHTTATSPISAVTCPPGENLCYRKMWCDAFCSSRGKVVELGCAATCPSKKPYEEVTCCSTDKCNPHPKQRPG

Sequence of Torsin-1A-interacting protein 1 (Homo sapiens) (Q5JTV8 whole entry, looked up): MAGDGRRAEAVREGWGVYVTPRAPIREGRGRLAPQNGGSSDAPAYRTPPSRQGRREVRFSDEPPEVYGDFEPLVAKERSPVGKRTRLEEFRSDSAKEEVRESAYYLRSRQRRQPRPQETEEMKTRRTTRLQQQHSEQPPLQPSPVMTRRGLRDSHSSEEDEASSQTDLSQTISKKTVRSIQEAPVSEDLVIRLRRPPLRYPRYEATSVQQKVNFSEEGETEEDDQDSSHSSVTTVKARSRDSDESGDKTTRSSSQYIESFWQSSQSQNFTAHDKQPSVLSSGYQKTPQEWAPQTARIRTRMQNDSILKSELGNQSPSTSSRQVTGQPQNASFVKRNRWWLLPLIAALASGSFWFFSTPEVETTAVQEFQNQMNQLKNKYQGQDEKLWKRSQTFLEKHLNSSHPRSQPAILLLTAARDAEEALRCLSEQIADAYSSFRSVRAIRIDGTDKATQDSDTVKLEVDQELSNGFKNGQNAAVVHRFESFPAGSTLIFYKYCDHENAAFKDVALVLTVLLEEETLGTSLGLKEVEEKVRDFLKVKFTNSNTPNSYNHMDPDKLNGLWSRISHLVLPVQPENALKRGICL
Sequence of Epidermal growth factor receptor (Homo sapiens) (P00533 whole entry, looked up): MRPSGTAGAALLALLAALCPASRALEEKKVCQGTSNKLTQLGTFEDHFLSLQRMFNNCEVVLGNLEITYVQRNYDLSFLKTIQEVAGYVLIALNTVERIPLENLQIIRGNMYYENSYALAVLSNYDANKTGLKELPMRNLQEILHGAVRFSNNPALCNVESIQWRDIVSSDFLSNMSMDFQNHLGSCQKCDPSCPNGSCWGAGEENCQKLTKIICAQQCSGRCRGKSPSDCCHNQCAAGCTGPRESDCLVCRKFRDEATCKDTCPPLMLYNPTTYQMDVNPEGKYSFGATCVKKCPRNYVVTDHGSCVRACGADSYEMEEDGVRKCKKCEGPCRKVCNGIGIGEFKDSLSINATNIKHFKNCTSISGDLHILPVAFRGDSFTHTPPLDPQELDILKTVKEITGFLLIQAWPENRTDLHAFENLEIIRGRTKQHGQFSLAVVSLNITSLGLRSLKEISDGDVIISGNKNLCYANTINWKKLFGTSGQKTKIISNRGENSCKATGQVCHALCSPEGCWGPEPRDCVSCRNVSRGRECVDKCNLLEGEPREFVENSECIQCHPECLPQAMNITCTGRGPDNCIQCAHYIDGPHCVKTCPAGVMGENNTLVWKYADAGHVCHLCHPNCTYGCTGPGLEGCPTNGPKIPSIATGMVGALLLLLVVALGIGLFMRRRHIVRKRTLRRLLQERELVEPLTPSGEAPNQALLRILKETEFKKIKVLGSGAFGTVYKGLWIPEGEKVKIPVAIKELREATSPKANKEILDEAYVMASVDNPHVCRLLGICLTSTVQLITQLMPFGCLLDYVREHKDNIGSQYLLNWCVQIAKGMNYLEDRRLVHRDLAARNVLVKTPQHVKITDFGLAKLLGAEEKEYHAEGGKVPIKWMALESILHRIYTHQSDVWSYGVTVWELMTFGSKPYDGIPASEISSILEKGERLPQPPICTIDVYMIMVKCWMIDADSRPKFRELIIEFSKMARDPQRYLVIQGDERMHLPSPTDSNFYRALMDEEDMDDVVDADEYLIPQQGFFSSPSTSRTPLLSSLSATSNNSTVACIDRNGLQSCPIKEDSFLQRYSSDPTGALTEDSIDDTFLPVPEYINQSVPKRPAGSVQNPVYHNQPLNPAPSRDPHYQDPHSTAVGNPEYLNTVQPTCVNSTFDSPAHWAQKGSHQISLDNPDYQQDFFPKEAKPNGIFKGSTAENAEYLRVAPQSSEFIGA
Sequence of Fibroblast growth factor 10 (Homo sapiens) (O15520 whole entry, looked up): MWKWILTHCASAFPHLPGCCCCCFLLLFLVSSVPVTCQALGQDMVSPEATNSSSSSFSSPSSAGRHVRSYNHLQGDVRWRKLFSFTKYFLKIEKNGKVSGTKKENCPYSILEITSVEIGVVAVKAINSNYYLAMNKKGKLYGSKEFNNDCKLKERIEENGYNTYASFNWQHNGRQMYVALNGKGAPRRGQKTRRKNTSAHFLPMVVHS
Sequence of Follistatin-related protein 3 (Homo sapiens) (O95633 whole entry, looked up): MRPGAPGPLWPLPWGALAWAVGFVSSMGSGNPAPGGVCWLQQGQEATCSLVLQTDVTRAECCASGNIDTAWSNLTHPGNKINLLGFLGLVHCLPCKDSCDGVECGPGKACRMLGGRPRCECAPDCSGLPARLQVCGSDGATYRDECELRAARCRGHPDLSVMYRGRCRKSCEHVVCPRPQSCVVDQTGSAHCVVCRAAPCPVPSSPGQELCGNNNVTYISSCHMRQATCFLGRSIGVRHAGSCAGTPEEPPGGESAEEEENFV
Sequence of Dickkopf-related protein 1 (Homo sapiens) (O94907 whole entry, looked up): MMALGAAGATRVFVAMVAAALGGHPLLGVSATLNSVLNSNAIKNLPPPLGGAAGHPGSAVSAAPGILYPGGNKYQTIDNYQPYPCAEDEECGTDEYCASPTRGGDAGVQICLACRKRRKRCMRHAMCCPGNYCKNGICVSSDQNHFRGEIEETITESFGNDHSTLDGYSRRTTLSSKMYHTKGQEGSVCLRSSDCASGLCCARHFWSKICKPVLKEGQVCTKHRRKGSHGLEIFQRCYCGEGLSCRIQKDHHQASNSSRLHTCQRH
Sequence of Left-right determination factor 2 (Homo sapiens) (O00292 whole entry, looked up): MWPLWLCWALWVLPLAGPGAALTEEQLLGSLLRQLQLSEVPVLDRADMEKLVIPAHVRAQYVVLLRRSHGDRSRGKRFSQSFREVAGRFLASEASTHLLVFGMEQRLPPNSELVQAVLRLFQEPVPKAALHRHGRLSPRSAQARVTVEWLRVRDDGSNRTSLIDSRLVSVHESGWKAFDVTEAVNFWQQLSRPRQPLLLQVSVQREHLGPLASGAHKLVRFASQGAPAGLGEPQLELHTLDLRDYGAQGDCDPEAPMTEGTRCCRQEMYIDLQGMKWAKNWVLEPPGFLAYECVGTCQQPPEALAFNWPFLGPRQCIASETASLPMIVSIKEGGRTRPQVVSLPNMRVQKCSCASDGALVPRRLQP

Structure (SMILES)	composite z-score [1]	composite z-score [2]	composite z-score [3]	z-score [4]	composite z-score [5]	composite z-score [6]	composite z-score [7]	composite z-score [8]	composite z-score [9]	composite z-score [10]	composite z-score [11]	z-score [12]	composite z-score [13]	composite z-score [14]	composite z-score [15]	composite z-score [16]	composite z-score [17]	composite z-score [18]	composite z-score [19]	composite z-score [20]
COc1ccc([Si](C)(C)[C@H]2[C@H](CCO)O[C@@]3(C(=O)N(Cc4ccc(N(C=O)c5ccccc5)cc4)c4ccccc43)[C@@H]2C)cc1	-0.0179	-0.214	0.479	-1.07 (inactive)	-0.697	-1.09	-0.969	-0.251	-0.36	0.213	-0.2	-4.65	-0.677	0.625	1.01	-0.124	-0.0553	-0.14	0.34	0.158
C[N+](C)(C)CCCC[C@@H]1NC(=O)[C@H]2C[C@@H](C(=O)NCCCCCCNC(=O)CS)[C@@H](c3cccc(OCCO)c3)N2C1=O	0.726	-0.0575	0.861	-0.213 (inactive)	-0.85	-0.805	-1.06	-0.994	-0.602	-0.57	-1.51	-0.242	-1.55	-0.149	0.105	-0.202	-0.17	-0.175	-0.933	-1.06
C=C[C@H](OC)[C@@H](OC(=O)Nc1ccc(OC)cc1)c1ccc(O)c(F)c1	0.68	-0.446	0.3	-1.27 (inactive)	-0.0655	-0.499	-1.49	-1.19	-1.16	-0.25	0.625	-0.276	-0.644	-1.25	-1.39	-0.28	0.0952	-0.478	1.14	-1.56
COc1cc(Br)cc(C(O)C2C=CC3C(=O)N(C)C(=O)C3N2N2CCCCC2)c1OC (stereo not given)	0.787	0.655	0.895	1.09 (inactive)	-0.582	-0.524	-1.23	-1.06	-1.26	0.613	0.207	-0.0024	-1.31	-0.104	0.315	-0.0735	0.304	0.69	1.09	-0.251
C=CCC(OC(C)=O)[C@@H]1[C@@H](N(Cc2ccc(-c3ccccc3)cc2)C(=O)Cc2ccc(OC)cc2)c2cc(OCCCO)ccc2N1C(=O)Cc1ccc2ccccc2c1 (stereo not given in full)	-0.324	-0.0834	0.308	0.247 (inactive)	-0.437	-0.299	-0.163	-0.0274	-0.0237	1.06	-0.285	-1.14	-0.305	-0.247	0.831	-0.0297	-0.0769	-0.366	-0.172	0.87
C=C(CCCC)/C(=C/C[C@H](OC(=O)c1ccncc1)c1ccccc1OCCO)c1cnc2ccccc2c1	0.869	-0.037	-0.286	-0.292 (inactive)	1.08	0.898	0.591	1.49	0.472	1.66	1.13	-2.82	0.274	0.154	-0.666	-0.096	-0.0977	-0.0428	0.634	0.527
[N-]=[N+]=NCc1ccccc1C[C@]1(C(=O)N2CCCCC2)N=C(c2ccc(OCCCO)cc2)O[C@H]1c1ccccc1N=[N+]=[N-]	0.711	1.1	1.19	-1.01 (inactive)	0.55	0.998	0.26	0.308	-0.5	1.36	1.41	-2.92	0.0928	1.43	0.587	0.171	0.417	1.03	1.85	1.45
O=C(CS)NCCCCCCNC(=O)[C@@H]1C[C@@H]2C(=O)N[C@@H](Cc3ccccc3)C(=O)N2[C@@H]1c1cccc(OCCO)c1	1.5	-0.367	0.594	0.528 (inactive)	1.32	1.34	0.557	1.26	0.859	0.382	1.39	-0.698	0.934	0.309	0.414	0.0102	0.265	0.0637	0.585	1.2
C=CCNC(=O)[C@H]1[C@@H]2C(=O)O[C@@H](c3ccccc3)[C@@H](c3ccccc3)N2[C@@H](c2ccccc2OCCO)[C@]12C(=O)Nc1ccc(C#CCCO)cc12	0.932	-0.0856	0.784	-0.411 (inactive)	1.66	-1.03	-0.281	0.229	1.97	0.479	1.39	-2.26	0.607	-0.231	-0.09	0.0357	-0.206	0.0703	0.567	0.365
CN(C)CCCC[C@@H]1NC(=O)[C@@H]2C[C@H](C(=O)NCCCCCCN)[C@H](c3cccc(OCCO)c3)N2C1=O	0.891	0.956	0.584	-0.502 (inactive)	0.894	1.22	0.0249	0.0587	0.603	0.6	1.29	0.484	0.45	1.23	0.827	-0.0455	0.876	1.13	2.88	2.63
C=C(CCCC)/C(=C/C[C@H](OC(C)=O)c1ccccc1OCCO)c1cc(C(=O)OC)ccc1OC	1.3	-0.231	-0.285	-0.616 (inactive)	0.143	-0.0368	-0.184	-0.154	-0.358	1.12	0.0187	-2.06	-0.264	-0.621	-0.803	-0.12	0.0048	-0.0184	0.233	0.439
